Rows were chosen to be rich in hits. Some 0.93% of all compounds tested hit in one or more screens of this group.
LAP4 TOR yeast = modulators of LAP4-GFP expression in yeast, primary screen, S. cerevisiae, multiplex flow cytometry, MLPCN library; 3 h; median GFP as percent of DMSO wells; GFP response vs DMSO, % at 10 µM; actives 0.34% (n = 320,000);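 active = GFP response vs DMSO above a set limit, about the screen mean plus 3 SD, cut at about 150% in these data; inconclusive = under 70 cell events counted for the yeast strain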
MEP2 TOR yeast = modulators of MEP2-GFP levels in yeast, primary screen, S. cerevisiae, multiplex flow cytometry, MLPCN library | actives 0.51% (n = 330,000) | GFP response vs DMSO, % at 10 µM | S. cerevisiae MEP2-GFP strain, 3 h; 100% = DMSO control level | AID 2016, 2009;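 active = GFP response versus DMSO above a set limit, roughly screen mean plus 3 SD, cut at about 180% in these data; inconclusive = fewer than 70 cells counted for a yeast strain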;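 also: median GFP fluorescence of the barcode-gated MEP2-GFP cells per well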
AGP1 TOR yeast = modulators of AGP1-GFP expression in yeast TOR pathway, primary screen, cell-based, multiplex flow cytometry, S. cerevisiae, MLPCN library; 3 h; GFP as percent of DMSO wells; GFP response vs DMSO, % at 10 µM; actives 0.02% (n = 320,000);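 active = GFP response relative to DMSO above a set limit, near screen average plus 3 SD, cut at about 150% in these data; inconclusive = fewer than 70 cells counted for the yeast strain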;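 also: median GFP channel fluorescence of the gated AGP1 strain per well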
CIT2 TOR yeast = modulators of CIT2-GFP expression in yeast, primary screen, S. cerevisiae, GFP fusion, multiplex flow cytometry, MLPCN library; actives 0.065% (n = 320,000); S. cerevisiae CIT2-GFP strain, 3 h; 100 means same as DMSO wells; GFP response vs DMSO, % at 10 µM; AID 2029, 2009;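 active = GFP response relative to DMSO above a set limit, near the screen mean plus 3 SD, cut at about 150% in these data; inconclusive = Fewer than 70 cells measured for a yeast strain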;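 also: ratio of well median GFP fluorescence to mean of DMSO wells on the plate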
RPL19A-GFP yeast = RPL19A-GFP expression modulators in yeast, primary screen, cell-based, S. cerevisiae, multiplex flow cytometry, MLPCN | actives 0.3% (n = 330,000) | S. cerevisiae RPL19A-GFP strain, 3 h; stronger effect = lower value | percent response vs DMSO, % at 10 µM;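 active = percent response vs DMSO below 50%; inconclusive = fewer than 70 events counted for the yeast strain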;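 also: median channel GFP fluorescence of the barcoded RPL19A-GFP strain; ratio of sample median GFP to plate DMSO average so 100% = DMSO; lower means less RPL19A-GFP as with rapamycin TOR inhibition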
LAP4-GFP pick2 = LAP4-GFP expression modulators in yeast, confirmation, cell-based, second cherry pick, flow cytometry. AID 2621, 2010. actives 20% (n = 590). S. cerevisiae LAP4-GFP strain, 3 h. shares compounds with LAP4 TOR yeast. GFP response vs DMSO, % at 10 µM;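 active = GFP signal as percent of the solvent control above about 150%, meaning raised reporter expression, limit read from the data; inconclusive = fewer than 70 cells counted in the well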;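 also: ratio of well median GFP fluorescence to plate DMSO mean so 100% = DMSO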
MEP2-GFP pick2 = modulators of MEP2-GFP levels in yeast, confirmation, S. cerevisiae, flow cytometry GFP, second cherry picks. shares compounds with LAP4 TOR yeast. S. cerevisiae MEP2-GFP strain, 3 h. GFP response vs DMSO, % at 10 µM. actives 10% (n = 590). AID 2622, 2010;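 active = GFP signal above 150% of the solvent control wells, that is a rise of more than half; inconclusive = fewer than 70 yeast cells counted in the well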;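 also: median channel GFP fluorescence of all gated yeast cells per well; ratio of median GFP to plate DMSO average so 100% = DMSO level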
RPL19A-GFP pick2 = RPL19A-GFP modulators in TOR pathway yeast, confirmation, cell-based, S. cerevisiae, flow cytometry, second cherry pick | S. cerevisiae RPL19A-GFP strain, 3 h; stronger effect = lower value; 100% means same as DMSO wells | shares compounds with LAP4 TOR yeast | GFP response vs DMSO, % at 10 µM | actives 3% (n = 590) | AID 2623, 2010;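 active = under 65% GFP response relative to DMSO; inconclusive = yeast strain with under 70 measured events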;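 also: median GFP channel fluorescence per well over the all cells gate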
CIT2-GFP pick2 = modulators of CIT2-GFP expression in yeast, confirmation, flow cytometry, second cherry pick, single plex | shares compounds with LAP4 TOR yeast | S. cerevisiae CIT2-GFP strain, 3 h; DMSO control wells read 100% | GFP response vs DMSO, % at 10 µM | actives 8% (n = 590) | AID 2624, 2010;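 active = GFP response vs DMSO above about 150%, limit read from the data; inconclusive = fewer than 70 events counted for a yeast strain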;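 also: median green fluorescence per well over all gated yeast cells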
AGP1 GFP CP2 = AGP1-GFP expression modulators, hit retest, confirmation, cell-based, flow cytometry, S. cerevisiae, cherry pick set 2; shares compounds with LAP4 TOR yeast; S. cerevisiae AGP1-GFP strain, 3 h; percent response vs DMSO, % at 10 µM; 590 tested, under 10 active; AID 2643, 2010;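 active = over 150 percent of DMSO response; inconclusive = yeast strain measured with under 70 events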;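 also: median GFP channel fluorescence over all cells without mother daughter split; sample median GFP divided by mean DMSO control so 100% equals DMSO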
Yeast autofluor = compound autofluorescence in yeast s288c, dose response, artefact control for yeast TOR pathway GFP screen, s288c strain; AID 2757, 2010; shares compounds with LAP4 TOR yeast; S. cerevisiae s288c, 520 nm autofluorescence, flow cytometry, 3 h; stronger effect = higher value; zero means same as solvent-only cells; 610 tested, under 10 active; fluorescence change (kMESF span) at 33 µM;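 active = fluorescence span over the dose series, or activity score, above about 33, limit read from the data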
s288c autofl DR = autofluorescence of compounds in yeast s288c, dose response, artefact control for yeast TOR pathway GFP screen, primary hits, KU SAR, s288c parental; 110 tested, under 10 active; AID 488829, 2010; shares compounds with LAP4 TOR yeast; fluorescence change (span) at 33 µM; S. cerevisiae s288c parental, compound autofluorescence, flow cytometry, 3 h;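 active = fluorescence change span, or the activity score built from it, above 25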
TORC1 bypass = wild-type yeast growth inhibition sparing TORC1 bypass cells, mechanism study for yeast TOR pathway GFP screen, BY4741 wild type, TORC1 bypass strain. shares compounds with LAP4 TOR yeast. S. cerevisiae BY4741 spot growth rating, 48-72 h; stronger effect = lower value. growth rating (0-3) at 30 µM. 120 tested, under 10 active;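 active = growth rating at most 1 for wild type yeast while the TORC1 bypass strain still grows fully, rated 3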
Numbers without * were called inactive; ? = inconclusive; / = no result given.

SMILES	LAP4 TOR yeast	MEP2 TOR yeast	AGP1 TOR yeast	CIT2 TOR yeast	RPL19A-GFP yeast	LAP4-GFP pick2	MEP2-GFP pick2	RPL19A-GFP pick2	CIT2-GFP pick2	AGP1 GFP CP2	others
CC(=O)c1ccccc1NC(=O)c1cc(S(=O)(=O)N2CCOCC2)ccc1N1CCCC1	103.0	100.5	106.1	101.1	101.0	/	/	/	/	/
CCCNc1nc(-c2cc(C(=O)Nc3ccccc3)on2)cc(C(C)C)n1	115.0	107.0	92.4	97.9	98.0	100.2	99.6	94.2	96.0	104.4
CCOc1ccc(N2C(=O)CN=C2Nc2ccccc2Cl)cc1	88.0	89.2	86.3	94.8	93.0	/	/	/	/	/
COc1cc(NC(=O)c2cccc(C)c2)ccc1NC(=O)c1cc2ccccc2o1	90.8	113.3	99.3	101.3	107.0	/	/	/	/	/	Yeast autofluor=0.1
Nc1nc(N)c2nc(CNc3ccc(C(=O)NC(CCC(=O)O)C(=O)O)cc3)cnc2n1 (stereo unspecified)	299.1*	93.7	101.4	83.0	85.4	326.6*	218.3*	100.8	157.1*	127.7	Yeast autofluor=0.1
O=C1CN(C(=O)CNCc2cccc(Cl)c2)c2ccccc2N1	98.2	98.6	100.4	98.4	98.7	/	/	/	/	/
C=CCOc1ccc(/C=C/C(=O)OCC(=O)N2CCC(c3ccccc3)=N2)cc1	169.7*	174.3	121.9	171.2*	115.7	98.1	101.5	97.9	98.4	97.9
COc1ccccc1NC(=O)NC1(C(=O)NCC2CCCO2)CCCCC1 (stereo unspecified)	114.1	106.0	108.4	110.3	103.7	/	/	/	/	/
O=C(c1ccccc1)N1CCN(C(=S)NCc2ccc3c(c2)OCO3)CC1	94.1	104.0	103.8	98.9	107.2	/	/	/	/	/
O=C(/C=C/c1ccccc1[N+](=O)[O-])c1ccccc1Br	156.2*	103.9	92.1	83.4	97.1	/	/	/	/	/	Yeast autofluor=8.77
COC(=O)CCN(C(=O)C1C2CC3CC(C2)CC1C3)c1ccccn1 (stereo unspecified)	154.0*	93.4	106.8	96.0	95.1	111.2	125.8	100.8	122.4	102.0
CC(NC(=O)c1ccco1)C(=O)N1CCCCC1 (stereo unspecified)	91.3	109.5	113.0	150.1*	100.1	100.0	103.2	100.7	99.5	98.2
Cc1cc(-c2ccco2)c(C#N)c2nc3ccccc3n12	115.9	103.7	56.1	50.9	58.6	117.2	136.2	66.3	126.5	72.6
Cn1nc(C(=O)NCC2COc3ccccc3O2)c2ccccc2c1=O (stereo unspecified)	109.0	103.4	95.7	82.8	97.2	/	/	/	/	/
Oc1ccc(-c2c(-c3ccsc3)sc3ccccc23)cc1	153.4*	88.0	79.7	83.9	90.8	114.2	104.8	89.5	97.3	88.7
Cc1ccccc1C(=O)NNC(=O)C1CC(=O)N(Cc2ccccc2)C1 (stereo unspecified)	110.0	118.9	115.4	107.3	105.6	/	/	/	/	/
COCCCNC(=O)C(=O)NCC1CCCN1S(=O)(=O)c1cccs1 (stereo unspecified)	205.2*	106.3	100.0	67.2	77.5	101.0	103.2	101.5	100.7	99.1
O=c1[nH]c(-c2ccccn2)nc(C(F)(F)F)c1Br	242.2*	113.4	97.4	92.8	108.0	/	/	/	/	/	Yeast autofluor=1.73
N/C(=N\OC(=O)c1ccccc1Cl)c1ccc(Cl)cc1	142.7	104.3	78.8	168.8*	88.1	/	/	/	/	/	Yeast autofluor=0.9
O=C(CSc1nc(N2CCOCC2)nc(N2CCOCC2)n1)Nc1cccc(C(F)(F)F)c1	101.9	98.4	103.9	101.5	97.6	/	/	/	/	/
Cc1n[nH]c(C)c1S(=O)(=O)N1CCCC(C(=O)O)C1 (stereo unspecified)	104.4	110.2	107.5	107.2	102.2	/	/	/	/	/
COc1ccc(NC(=O)CC2C(=O)Nc3ccccc3N2CC(=O)N2CCCC2)cc1 (stereo unspecified)	89.7	90.8	95.7	94.7	95.4	/	/	/	/	/
Oc1c(C(c2ccccc2Cl)N2CCCC2)ccc2cccnc12 (stereo unspecified)	131.0	116.3	90.2	95.6	92.1	/	/	/	/	/
CCOc1ccccc1/C=C(\C#N)C(=O)NC1CC1	95.7	88.7	95.0	86.7	92.0	/	/	/	/	/
CS(=O)(=O)Cc1ccc(C(=O)NC2CCCc3ccccc32)cc1 (stereo unspecified)	97.2	102.6	100.2	105.4	103.3	/	/	/	/	/
CN(CC(=O)Nc1cccc(F)c1)C(=O)c1ccc(S(=O)(=O)N2CCCC2)cc1	94.9	102.2	94.8	95.4	97.3	/	/	/	/	/
O=S(=O)(c1ccccc1)c1ccc(C(F)(F)F)cn1	102.1	92.8	/	94.7	92.4	/	/	/	/	/	Yeast autofluor=-0.2
CN(C)c1oc(/C=C/c2cccs2)nc1S(=O)(=O)c1ccccc1	70.9	94.9	13.4	82.8	52.9	99.0	96.5	97.3	95.0	95.3

Source: PubChem BioAssay (NMMLSC)
